This passage reports inhibition results from PubChem BioAssay AID651718 (The Scripps Research Institute Molecular Screening Center, 2012).

About 2,700 (0.75%) of roughly 360,000 compounds were called active. The sample holds actives, similar compounds and a random draw of the others, so the mix is not that of the screen. Values without a mark were called inactive. No stated cut-off is given here; in the data, active means inhibition above about 4.5%; inactive means the rest.

This assay relates to Methionine sulfoxide reductase A (Bos taurus). As to the kind of experiment: bovine MsrA enzyme inhibitors, primary screen, biochemical, absorbance, HTS (AID 651718).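 Further: 0% = vehicle wells with enzyme and 100% = reference inhibitor wells.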 As to conditions: purified bovine MsrA, absorbance read-out; at 15.5 µM; active compounds read high.
Turning to `C/C(=N\NC(=S)NC1CCCCC1)c1ccc(C)o1`, the inhibition is 2.23%.

As for `O=C(c1ccc(Cn2cc([N+](=O)[O-])cn2)o1)N1CCCC1`, the inhibition is 0.09%.

For the compound `CC(Oc1ccccc1[N+](=O)[O-])C(=O)N/N=C/c1ccoc1` (stereo not given), the inhibition is 1.1%.

For the compound `CCC(Cc1ccccc1)NS(=O)(=O)c1ccc2c(c1)NC(=O)CS2` (stereo not given), the inhibition is -0.21%.

Regarding `CC(N=Cc1nc(-c2ccccc2)oc1O)c1ccccc1` (stereo not given), the inhibition is 5.77% (active).

On to `CCN(CC)C(=O)c1sc(NC(=O)c2ccco2)c(C#N)c1C`, for which the inhibition is 4.94% (active).

Take `CN1CCN(CCC(=O)N/N=C/C=C2\N(C)c3ccccc3C2(C)C)CC1`: the inhibition was 4.78% (active).

Take `Cc1ccc(-c2ccc(/C=C(\C#N)C(N)=S)o2)c([N+](=O)[O-])c1`: the inhibition is 10.9% (active).

For `O=S1(=O)c2c(cccc2N2CCCC2)O[C@H](COCc2ccccc2)CN1C1CC1`, the inhibition is 0.28%.

With `CCCCCCCCN1C(=O)[C@@H](CC(=O)NCc2ccc(C)o2)C[C@@]2(C(=O)OC)C1=C[C@H](C(C)(C)C)O[C@@H]2C`, the inhibition is -0.4%.

Take `COCc1[nH]nc2c1C(c1ccccc1)N(c1ccccc1)C2=O` (stereo not given): the inhibition was 2.45%.

Turning to `C=CCN1C(=O)N(Cc2ccccc2)c2ccccc2S1(=O)=O`, the inhibition is 3.26%.

With `CCOC(=O)C/C(C)=N\Nc1ccc([N+](=O)[O-])cc1[N+](=O)[O-]`, the inhibition is 12.8% (active).

For `Brc1ccc(COCCc2cn(Cc3ccccc3)c3ccccc23)cc1`, the inhibition was -0.08%.

For the compound `CC1=C(N2CCN(c3ncccn3)CC2)CCC1=O`, the inhibition was 0%.

As to `CC1(C(=O)NCc2ccccc2)CN(S(C)(=O)=O)CC(=O)N1CC(F)(F)F` (stereo not given), the inhibition is -0.74%.

As to `Cc1cc(C)c(S(=O)(=O)NCCCN2CCOCC2)cc1Br`, the inhibition was -0.29%.

For the compound `CC1(C(=O)N/N=C/c2cc3c(cc2Br)OCO3)CC1(Br)Br` (stereo not given), the inhibition is 2.89%.

Regarding `COc1ccc(C2=NS(=O)(=O)N(C)C(C(=O)N(C)Cc3ccccc3)=C2)cc1`, the inhibition is 3.53%.

As for `CCc1ccc(C2=CC(=O)CC(C)(C)C2=O)cc1`, the inhibition was 0.09%.

Take `CC(C)(C)OC(=O)N/N=C/c1ccc(C(=O)O)cc1`: the inhibition was 1.73%.

As for `Cc1cc(Br)cn2c(Cc3ccccc3C(F)(F)F)c(-c3ccc(C#N)cc3)nc12`, the inhibition is -0.24%.

On to `COc1ccc2[nH]c(C(=O)N/N=C/c3cc(OC)c(OC)c(OC)c3)cc2c1`, for which the inhibition is 6.03% (active).

With `Cc1cc(C(=O)N/N=C/c2ccc(N3CCOCC3)cc2)c(C)o1`, the inhibition is 5.02% (active).

In the case of `O=c1c2ccccc2nnn1CSc1nc2sc3c(c2c(=O)n1CC1CCCO1)CCC3` (stereo not given), the inhibition is -0.37%.
